# Experimental data reported in PubChem BioAssay.
# Active and inactive are the calls of the source.
# Columns and labels:
# [1] = small molecules captured by biotinylated probe aFSTL3 – biochemical, small-molecule microarray, fluorescence 635/667, stem cell growth factor project, primary screen (AID 1064); settings: higher = more signal;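 further: measures binding of the biotinylated anti-FSTL3 antibody to printed compounds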
# [2] = binders from COS7 lysate, DM2A8 probe, primary screen, torsin A project, cell lysate, small-molecule microarray, fluorescence 635/667 (AID 1065); settings: higher = more signal, COS7 lysate expressing mutant human TOR1A
# [3] = small molecules captured by biotinylated probe aFGF2 – biochemical, small-molecule microarray, fluorescence 635/667, stem cell growth factor project, primary screen (AID 1067); settings: higher = more signal;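 further: measures binding of biotinylated aFGF2 protein to printed compounds on slides; z-score merges feature fluorescence and signal-to-noise across triplicate slides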
# [4] = small molecules captured by biotinylated probe aFGF10 – biochemical, small-molecule microarray, fluorescence 635/667, stem cell growth factor project, primary screen (AID 1071); settings: higher = more signal;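 further: score merges 667 nm spot intensity and signal to noise from triplicate slides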
# [5] = biological target: Neurogenic locus notch homolog protein 2 (Homo sapiens) (UniProt Q04721); assay: small molecules binding Notch2 protein – biochemical, small-molecule microarray, 635 nm fluorescence, stem cell growth factors, primary screen (AID 1073); settings: higher = more signal
# [6] = biological target: Pro-neuregulin-1, membrane-bound isoform (Homo sapiens) (UniProt Q02297); assay: small molecules binding neuregulin-1 protein – biochemical, small-molecule microarray, fluorescence 635/667, psychiatric disease protein project, primary screen (AID 1075); settings: NRG1 binding, 635 nm fluorescence, higher = more signal;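 further: score combines 667 nm spot fluorescence with signal to noise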
# [7] = tested on: Neuregulin-1 EGF-like domain; assay: small molecules binding NRG1 EGF domain – biochemical, small-molecule microarray, 635 nm fluorescence, primary screen (AID 1081); settings: higher = more signal;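 further: binding of the protein to compounds printed on small-molecule microarray slides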
# [8] = FRG1 expression reporter modulators in myotubes – cell-based, C2C12 myotubes, firefly/Renilla luciferase, luminescence, FRG1 inhibition for FSHD, primary screen (AID 1084); settings: FRG1 promoter luciferase, higher = more signal, called active from +8 up or from −8 down
# [9] = small molecules captured by biotinylated probe aFST – biochemical, small-molecule microarray, fluorescence 635/667, stem cell growth factor project, primary screen (AID 1086); settings: higher = more signal;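 further: score merges 667 nm fluorescence with signal-to-noise of each printed compound spot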
# [10] = binders of probe aHhip on microarray, primary screen, stem cell growth factor project, biochemical, small-molecule microarray, fluorescence 635/667 (AID 1087); settings: higher = more signal;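 further: score merges spot fluorescence at 667nm with spot signal to noise ratio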
# [11] = tested on: PRMT1 (protein arginine N-methyltransferase 1); assay: small molecules binding arginine methyltransferase PRMT1 – biochemical, small-molecule microarray, 635 nm fluorescence, primary screen (AID 1088); settings: higher = more signal;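 further: binding of Prmt1 protein to compounds spotted on small-molecule microarray slides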
# [12] = growth effects on S. cerevisiae YJM789 – YJM789 clinical isolate, OD600, 24 h, basal, primary screen (AID 1089); settings: higher = more signal, called active from +8 up or from −8 down;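 further: growth of clinical yeast isolate S. cerevisiae YJM 789 seeded 1000 cells per well; test concentration not given here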
# [13] = S. pombe growth modifiers, basal conditions – strain 972, OD600, 24 h, no modulator, primary screen (AID 1090);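 further: basal condition with compound alone and no growth modifier present; test concentration not given here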; settings: S. pombe 972 growth, higher = more signal, called active from +8 up or from −8 down
# [14] = budding yeast growth modifiers under rapamycin – strain BY4716, OD600, 96 h, primary screen (AID 1091); further: test concentration not given here; settings: S. cerevisiae BY4716 + rapamycin, higher = more signal, called active from +8 up or from −8 down
# [15] = biological target: Torsin-1A-interacting protein 2 (Homo sapiens) (UniProt Q8NFQ8); assay: small molecules binding lysate-expressed LULL1 – cell lysate, human LULL1 lysate, 635/667 nm fluorescence, primary screen (AID 1092); settings: small-molecule microarray, hLULL1 lysate binding, 635 nm fluorescence; higher = more signal;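 further: probe is lysate of COS7 cells overexpressing human LULL1; score merges per-feature 667 nm fluorescence with signal-to-noise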
# [16] = optical density change of DRC41 E. coli – strain DRC41, OD650, 24 h, E. coli filamentation project, primary screen (AID 1093);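 further: MC1000 strain lacking acrAB efflux and sulA so SOS filamentation is blocked; test concentration not given here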; settings: E. coli DRC41 growth, higher = more signal, called active from +8 up or from −8 down
# [17] = probe aLefty2 binding to arrayed compounds – biochemical, biotinylated probe, 635/667 nm fluorescence, primary screen (AID 1094); settings: small-molecule microarray, higher = more signal;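 further: score merges spot fluorescence near 667 nm with spot signal-to-noise ratio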
# [18] = tested on: Noggin (protein binding on small-molecule microarray); assay: small molecules binding Noggin protein – biochemical, 635/667 nm fluorescence, primary screen (AID 1095); settings: 635 nm fluorescence, higher = more signal;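 further: score merges 667 nm feature fluorescence with signal to noise over triplicate slides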
# [19] = biological target: Neurogenic locus notch homolog protein 3 (Homo sapiens) (UniProt Q9UM47); assay: small molecules binding NOTCH3 protein – biochemical, 635/667 nm fluorescence, primary screen (AID 1096); settings: small-molecule microarray, 635 nm fluorescence, higher = more signal
# [20] = probe aEGFR binding to arrayed compounds – biochemical, biotinylated probe, 635/667 nm fluorescence, primary screen (AID 1097); settings: small-molecule microarray, higher = more signal;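 further: probe is a biotinylated anti-EGFR antibody binding compounds printed on slides; score combines fluorescence near 667 nm and signal to noise of each spot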
# Neurogenic locus notch homolog protein 3 (Homo sapiens), sequence (Q9UM47 whole entry, looked up): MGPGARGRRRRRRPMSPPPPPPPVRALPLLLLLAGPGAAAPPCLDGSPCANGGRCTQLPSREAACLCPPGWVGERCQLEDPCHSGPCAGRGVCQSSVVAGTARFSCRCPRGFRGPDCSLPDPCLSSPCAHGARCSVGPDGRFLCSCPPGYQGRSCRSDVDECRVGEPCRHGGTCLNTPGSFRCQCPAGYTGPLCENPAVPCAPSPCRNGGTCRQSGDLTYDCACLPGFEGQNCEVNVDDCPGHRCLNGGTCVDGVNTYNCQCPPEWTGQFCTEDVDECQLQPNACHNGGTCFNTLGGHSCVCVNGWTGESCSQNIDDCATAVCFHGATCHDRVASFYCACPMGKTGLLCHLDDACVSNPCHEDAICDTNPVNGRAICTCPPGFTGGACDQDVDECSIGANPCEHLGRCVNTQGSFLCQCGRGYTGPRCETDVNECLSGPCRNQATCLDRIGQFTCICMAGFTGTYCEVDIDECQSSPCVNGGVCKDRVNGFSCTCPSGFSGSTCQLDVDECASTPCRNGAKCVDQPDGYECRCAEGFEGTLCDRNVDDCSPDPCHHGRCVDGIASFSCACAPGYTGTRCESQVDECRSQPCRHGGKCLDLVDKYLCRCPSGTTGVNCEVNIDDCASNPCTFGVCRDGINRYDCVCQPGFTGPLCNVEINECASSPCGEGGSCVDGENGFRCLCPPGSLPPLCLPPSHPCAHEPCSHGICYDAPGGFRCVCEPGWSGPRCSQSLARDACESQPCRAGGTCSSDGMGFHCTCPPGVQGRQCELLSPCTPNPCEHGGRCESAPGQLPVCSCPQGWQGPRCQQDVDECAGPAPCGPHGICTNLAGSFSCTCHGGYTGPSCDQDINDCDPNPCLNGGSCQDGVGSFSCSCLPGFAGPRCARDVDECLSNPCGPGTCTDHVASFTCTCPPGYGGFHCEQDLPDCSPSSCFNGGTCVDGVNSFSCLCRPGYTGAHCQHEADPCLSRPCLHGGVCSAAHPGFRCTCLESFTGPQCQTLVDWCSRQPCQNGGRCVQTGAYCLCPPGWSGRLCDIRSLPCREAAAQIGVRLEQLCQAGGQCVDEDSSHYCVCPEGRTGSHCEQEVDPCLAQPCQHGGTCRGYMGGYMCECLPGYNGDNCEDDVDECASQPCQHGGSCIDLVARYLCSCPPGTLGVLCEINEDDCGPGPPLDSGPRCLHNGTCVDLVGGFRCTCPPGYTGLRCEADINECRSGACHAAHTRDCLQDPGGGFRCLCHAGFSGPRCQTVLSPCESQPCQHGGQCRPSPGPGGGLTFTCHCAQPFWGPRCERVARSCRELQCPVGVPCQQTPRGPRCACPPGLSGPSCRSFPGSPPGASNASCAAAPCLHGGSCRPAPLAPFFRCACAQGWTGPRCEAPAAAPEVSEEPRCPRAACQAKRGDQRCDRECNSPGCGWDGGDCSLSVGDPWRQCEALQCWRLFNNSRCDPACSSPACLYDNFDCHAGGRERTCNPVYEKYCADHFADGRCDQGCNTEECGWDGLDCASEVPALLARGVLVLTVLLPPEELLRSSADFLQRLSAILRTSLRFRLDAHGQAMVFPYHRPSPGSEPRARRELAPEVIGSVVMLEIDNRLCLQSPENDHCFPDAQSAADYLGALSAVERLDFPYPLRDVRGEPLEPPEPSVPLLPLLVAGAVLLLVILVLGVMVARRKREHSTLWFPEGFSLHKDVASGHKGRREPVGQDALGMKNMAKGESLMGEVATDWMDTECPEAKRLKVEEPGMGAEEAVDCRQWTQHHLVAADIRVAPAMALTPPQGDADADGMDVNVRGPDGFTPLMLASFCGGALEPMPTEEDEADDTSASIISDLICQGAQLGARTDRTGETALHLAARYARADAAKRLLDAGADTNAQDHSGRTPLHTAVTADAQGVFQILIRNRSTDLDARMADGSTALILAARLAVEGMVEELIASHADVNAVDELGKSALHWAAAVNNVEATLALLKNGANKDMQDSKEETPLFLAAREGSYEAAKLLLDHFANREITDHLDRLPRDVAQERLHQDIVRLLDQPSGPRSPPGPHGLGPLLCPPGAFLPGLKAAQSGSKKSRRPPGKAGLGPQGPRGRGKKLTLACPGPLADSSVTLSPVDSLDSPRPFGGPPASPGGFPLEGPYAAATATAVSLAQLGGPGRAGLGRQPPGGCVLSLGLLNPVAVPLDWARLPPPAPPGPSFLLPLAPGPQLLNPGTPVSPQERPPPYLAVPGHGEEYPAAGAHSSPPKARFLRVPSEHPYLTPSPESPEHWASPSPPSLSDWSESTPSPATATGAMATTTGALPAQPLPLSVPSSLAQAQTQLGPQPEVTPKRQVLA
# Torsin-1A-interacting protein 2 (Homo sapiens), sequence (Q8NFQ8 whole entry, looked up): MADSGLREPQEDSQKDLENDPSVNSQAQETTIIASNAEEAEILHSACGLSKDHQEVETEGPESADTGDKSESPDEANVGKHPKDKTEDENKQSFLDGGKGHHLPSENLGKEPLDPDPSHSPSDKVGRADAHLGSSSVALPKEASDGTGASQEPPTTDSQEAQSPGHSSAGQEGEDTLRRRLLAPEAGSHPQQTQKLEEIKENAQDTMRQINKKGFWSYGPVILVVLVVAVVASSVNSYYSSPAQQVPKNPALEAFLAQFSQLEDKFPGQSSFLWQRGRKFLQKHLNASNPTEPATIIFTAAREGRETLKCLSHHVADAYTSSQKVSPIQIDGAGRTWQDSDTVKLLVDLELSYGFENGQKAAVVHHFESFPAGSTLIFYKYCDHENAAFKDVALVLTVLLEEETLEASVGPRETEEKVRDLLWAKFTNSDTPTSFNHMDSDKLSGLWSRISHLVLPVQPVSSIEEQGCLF
# Pro-neuregulin-1, membrane-bound isoform (Homo sapiens), sequence (Q02297 whole entry, looked up, the tested form may be a part, canonical isoform): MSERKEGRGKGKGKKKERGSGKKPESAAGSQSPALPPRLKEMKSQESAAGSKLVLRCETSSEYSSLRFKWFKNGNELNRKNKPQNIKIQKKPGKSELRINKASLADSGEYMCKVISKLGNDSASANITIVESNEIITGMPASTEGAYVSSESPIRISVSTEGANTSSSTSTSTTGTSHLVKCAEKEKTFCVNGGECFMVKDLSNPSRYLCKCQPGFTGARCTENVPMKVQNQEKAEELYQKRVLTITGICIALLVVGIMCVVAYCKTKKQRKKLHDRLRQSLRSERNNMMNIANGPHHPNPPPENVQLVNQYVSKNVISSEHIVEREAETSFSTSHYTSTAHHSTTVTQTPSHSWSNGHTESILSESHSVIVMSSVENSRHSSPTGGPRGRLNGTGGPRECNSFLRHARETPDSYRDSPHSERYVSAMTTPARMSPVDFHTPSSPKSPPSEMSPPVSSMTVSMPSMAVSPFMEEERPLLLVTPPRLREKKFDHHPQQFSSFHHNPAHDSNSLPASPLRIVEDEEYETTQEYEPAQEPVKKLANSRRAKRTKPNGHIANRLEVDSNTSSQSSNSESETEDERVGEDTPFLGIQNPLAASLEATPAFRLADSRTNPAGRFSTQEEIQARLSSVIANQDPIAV
SMILES,composite z-score [1],composite z-score [2],composite z-score [3],composite z-score [4],composite z-score [5],composite z-score [6],composite z-score [7],z-score [8],composite z-score [9],composite z-score [10],composite z-score [11],z-score [12],z-score [13],z-score [14],composite z-score [15],z-score [16],composite z-score [17],composite z-score [18],composite z-score [19],composite z-score [20]
COC(=O)[C@H](C)NC(=O)CCC1CC(OC(=O)NCc2ccc3c(c2)OCO3)CC2(CCCC(COC(=O)NCCc3ccc(Cl)cc3)O2)O1 (stereo not given in full),-0.592,-0.406,-0.0812,0.218,0.576,0.212,0.562,0.628 (inactive),0.17,-0.126,0.898,0.341 (inactive),0.744 (inactive),-0.529 (inactive),0.945,0.181 (inactive),-0.14,0.621,0.67,-0.0675
CC(=O)OC[C@H]1O[C@H](CCON=C(C)CCN2CCCc3nc(C)c(C)cc32)C=C[C@@H]1OC(C)=O,-0.293,0.704,-0.0454,0.72,1.19,0.237,1.1,0.523 (inactive),0.522,0.0722,1.54,0.569 (inactive),0.339 (inactive),0.61 (inactive),1.31,1.08 (inactive),0.118,0.754,1.04,0.577
CO[C@H]1COC(=O)[C@H](CCSC)NC(=O)CC=C[C@@H](C)[C@H](OC)COC(=O)[C@@H](OCc2ccccc2)C=C[C@@H]1C,-0.459,0.633,-0.188,0.227,0.133,-0.388,0.597,0.306 (inactive),-0.276,-0.134,1.56,-0.772 (inactive),-0.282 (inactive),-1.65 (inactive),-1.05,-0.317 (inactive),-0.0131,1.39,0.472,-0.0531
CO[C@H]1COC(=O)CC=C[C@@H](C)COC(=O)[C@H]2CCCN2C(=O)CC=C[C@H]1C,-0.867,2.36,-0.147,-0.103,-0.315,-0.278,1.06,-0.352 (inactive),0.0653,0.445,1.55,0.591 (inactive),-0.74 (inactive),0.0488 (inactive),0.128,0.457 (inactive),-0.194,1.86,-0.341,0.0129
CCOC(=O)[C@H](Cc1ccccc1)NC(=O)CCC1CC(OC(=O)NCc2ccc3c(c2)OCO3)CC2(CCCC(COC(=O)NCCc3ccc(Cl)cc3)O2)O1 (stereo not given in full),-0.415,0.388,-0.114,0.351,0.832,0.107,0.918,-0.327 (inactive),-0.18,-0.0994,1.55,-1.93 (inactive),-0.616 (inactive),0.376 (inactive),1.78,-0.698 (inactive),-0.148,0.819,1.16,-0.081
C[C@H]1CC[C@H]2C(=O)OC(COc3ccc(C(C)(C)C)cc3)CN2[C@@H]1c1ccc(Br)cc1 (stereo not given in full),-0.373,-0.52,-0.169,0.62,-0.123,0.449,1.05,0.458 (inactive),-0.0895,-0.0618,1.02,-0.498 (inactive),-17.9 (active),-1.73 (inactive),1.25,1.24 (inactive),-0.139,0.756,0.165,-0.175
CCN1C(=O)[C@H]2[C@H]3[C@H](O)[C@H](O)CC(=NOCC[C@@H]4C=C[C@H](OC(C)=O)[C@@H](COC(C)=O)O4)[C@@H]3CC[C@H]2C1=O,-0.298,0.198,-0.0085,0.547,0.522,0.0776,0.314,0.511 (inactive),0.186,0.259,-0.001,0.826 (inactive),-0.473 (inactive),0.0739 (inactive),0.506,0.0628 (inactive),0.0819,0.478,1,-0.0208
CCN1C(=O)[C@H]2[C@H]3[C@H](O)[C@H](O)CC(=NO[C@H](C)c4cn([C@H](CO)Cc5ccccc5)nn4)[C@@H]3CC[C@H]2C1=O,-0.907,0.0378,-0.116,1.08,1.01,0.782,0.934,0.804 (inactive),0.606,-0.344,1.4,-0.444 (inactive),0.121 (inactive),-0.371 (inactive),1.59,0.607 (inactive),-0.207,0.496,0.89,-0.0132
COc1ccc(COC(=O)NN=C2C[C@@H](O)[C@@H](O)[C@@H]3[C@@H]4C(=O)N(C5CCCCC5)C(=O)[C@@H]4CC[C@@H]23)cc1,0.848,-0.132,-0.0883,-0.176,-0.515,-0.112,-0.313,0.468 (inactive),1.34,-0.48,0.35,-0.703 (inactive),-1.86 (inactive),-0.617 (inactive),0.611,-1.03 (inactive),0.687,0.159,-0.218,-0.127
C#CCCCON=C1C[C@@H](O)[C@@H](O)[C@@H]2[C@@H]3C(=O)N(CC)C(=O)[C@@H]3CC[C@H]12,-0.281,0.368,-0.0885,0.236,0.03,1.16,0.528,-0.234 (inactive),0.0594,-0.128,1.37,-0.276 (inactive),-0.26 (inactive),-0.247 (inactive),2.11,0.216 (inactive),-0.25,0.726,0.348,-0.174
